# Screening data as filed in PubChem BioAssay.
# Compounds with a hit are over-represented: about 1.3% of the library has one in this group of screens.
# CRFBP-R2 block: CRF-BP/CRF-R2 complex antagonism | 350,000 tested, 0.59% active | HEK293 CRF-R2/CRF-BP, CRF-induced calcium fluorescence | AID 588475 | inhibition, % at 11.8 µM;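 active = inhibition of the ligand-induced calcium signal above about 50% at the single tested concentration, limit read from the data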
# RTF Ca sens act: cardiac RTF calcium sensitization | P19429+P45379 | 340,000 tested, 0.24% active | AID 493008 | activation, % at 7.2 µM | IANBD-labeled TnC RTF fluorescence at EC20 calcium; 0% EC20 calcium, 100% full calcium;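 active = activation above the mean over all tested compounds plus 3 SD, cut at about 30% in these data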;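 note: rise in fluorescence read as greater calcium sensitivity of cardiac thin filaments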
# CRFBP-R2 agonist: CRF-BP/CRF-R2 complex agonism; HEK293 CRF-R2/CRF-BP, calcium dye fluorescence (FLIPR); percent of saturating CRF peptide response; activation, % at 13.2 µM; 350,000 tested, 0.46% active;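 active = activation of at least 50%, plus an integration ratio under a set limit after plate pattern correction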;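 note: plate controls were neutral control wells without compound for no effect and CRF at EC100 for full effect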
# RTF Ca sens inh: cardiac RTF calcium desensitization; P19429+P45379; IANBD-labeled cardiac RTF, Ca2+ fluorescence; inhibition, % at 7.15 µM; 340,000 tested, 0.12% active;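 active = inhibition above the mean inhibition of all tested compounds plus 3 SD, cut at about 17% in these data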;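 note: assay run at fixed EC70 calcium of 1.6 mM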
# Starred values were filed as active, the others as inactive; nt = not tested or not shown.
SMILES,CRFBP-R2 block,RTF Ca sens act,CRFBP-R2 agonist,RTF Ca sens inh
CC(/C=C1\SC(=S)N(NS(=O)(=O)c2ccccc2)C1=O)=C\c1ccccc1,92.7*,-0.5,-2.3,-5.8
CCC(C)c1ccc(NC(=S)Nc2ccc(OC)cc2)cc1 (stereo not given),133.5*,2.0,1.2,-5.0
CC(C)CN(C(=O)COC(=O)CSc1ccccc1)c1c(N)n(Cc2ccccc2)c(=O)[nH]c1=O,2.7,6.0,1.1,-5.8
COc1ccc(S(=O)(=O)Nc2ccc3c(c2)OCCO3)cc1OC,4.0,-4.0,0.0,-1.6
Cc1ccc2[nH]c(C)c(/C=C/c3cc[n+](C)cc3)c2c1,-30.4,154.1*,46.4,-159.2
COc1ccc(N=Cc2c(O)n(-c3cccc(C)n3)c(=O)c3ccccc23)c(OC)c1,-48.5,5.5,72.5*,-3.7
O=C(COC(=O)c1ccncc1)Nc1cc(Cl)ccc1Cl,51.7*,-1.4,-4.0,-1.9
COc1ccccc1C1C=C(c2ccc(Cl)cc2)Nc2nc(N3C(=O)CCC3=O)nn21 (stereo not given),-25.2,4.4,46.8,-6.6
Cc1ccc(C)c(C(=O)C(C)OC(=O)CN2C(=O)NC3(CC(C)CC(C)(C)C3)C2=O)c1 (stereo not given),-24.6,-1.7,-0.2,-3.9
COC(=O)c1sc(NC(=S)NC(=O)c2cccc(C)c2)nc1C,17.3,1.6,64.6*,-5.5
O=C(O)C1CC(=O)N(CCOc2ccccc2)C1 (stereo not given),63.1*,-8.8,7.6,0.9
COc1ccc(C2CC(c3ccccc3F)=NN2c2ccc(S(N)(=O)=O)cc2)cc1 (stereo not given),0.1,-0.6,-1.0,-0.1
CCCCOCCCNC(=O)N[C@H](C(=O)OC)C(C)CC (stereo not given in full),23.8,7.6,-1.1,-1.7
CC(=O)NCc1ccc(C(=O)O)cc1,86.0*,6.4,-0.1,-6.7
CN1CCN(c2ccc(S(=O)(=O)N3CCOCC3)cc2NC(=O)COc2ccc(C#N)cc2)CC1,14.9,3.7,0.3,-2.0
O=C(c1cc[n+]([O-])cc1)N1CCCC(N2CCN(c3cccc(C(F)(F)F)c3)CC2)C1 (stereo not given),5.3,1.0,0.8,-4.1
CCc1nnc(NS(=O)(=O)c2ccc(NC(=S)NC(=O)/C=C/c3ccccc3)cc2)s1,55.7*,-3.6,-1.4,4.8
Cn1c(-c2c(N)n(C3CCCC3)c3nc4ccccc4nc23)nc2ccccc21,-70.7,4.2,27.2,-20.7
CC(C)c1cc(N2CCC(=O)NC2=O)cc(C(=O)O)c1O,52.0*,-6.8,0.3,14.9
CC(=O)N1CCN(S(=O)(=O)c2cccc(C(=O)NNC(=O)c3ccc(Br)cc3)c2)CC1,7.9,44.2*,0.1,-117.0
C=CCOc1ccccc1C1C2=C(CC(C)(C)CC2=O)Nc2c1c(=O)n(C)c(=O)n2C (stereo not given),-19.7,0.3,-1.2,-5.6
O=C(CSc1ccc(-c2ccncc2)nn1)N1CCN(c2ccccc2)CC1,63.3*,2.4,2.3,-7.4
O=C(Nc1nnc(S(=O)(=O)N2CCCCC2)s1)c1cccc(Br)c1,58.5*,1.4,13.9,-1.3
Cc1cc([N+](=O)[O-])ccc1NCc1ccco1,59.0*,-0.5,-0.3,-5.2
CCOC(=O)NNC(=O)c1[nH]c2ccc(Br)cc2c1-c1ccccc1,56.6*,-7.4,-0.5,16.5
SMILES,CRFBP-R2 block,RTF Ca sens act,CRFBP-R2 agonist,RTF Ca sens inh
CC(=O)Nc1ccc2c(c1)Cc1cc(N3C(=O)C=CC3=O)ccc1-2,-40.2,2.7,51.2*,0.4
CCCNCCC(c1ccco1)c1ccccc1OC (stereo not given),55.6*,-2.6,-0.1,-9.7
Cc1nc2c(C(=O)NCCC(C)C)c[nH]n2c(=O)c1Cl,20.4,-5.1,-2.1,4.7
Cc1c(C(=O)Nc2c(F)cccc2F)sc2ncn(CC(=O)N3CCCCC3)c(=O)c12,78.1*,4.0,-0.8,-9.2
C=CCn1c(SCc2ccc(Cl)cc2)nc2c1c(=O)[nH]c(=O)n2C,-12.3,1.4,-2.6,-5.6
CN(C)NC(=O)c1ccc([N+](=O)[O-])s1,13.2,30.9*,1.2,5.0
Cc1ccc(NC(=O)COC(=O)C2=NNC(=O)CC2)c(Br)c1,1.2,2.0,0.1,-4.4
N#Cc1c(N)n(Cc2ccccc2)c(=O)c2cc([N+](=O)[O-])ccc12,-28.3,1.1,-0.5,2.7
COC(=O)c1c(-c2ccc(F)cc2)csc1NC(=O)C1CCCO1 (stereo not given),0.9,-4.8,-0.3,-4.2
CC(C)(C)c1ccc(C(=O)NCc2ccc(Cl)cc2)cc1,-5.3,0.2,-0.7,-3.6
CNC(=O)CN(C1CCCCC1)S(=O)(=O)c1ccc(F)cc1,55.6*,3.0,-5.9,-3.0
COc1cccc(C(=O)Nc2cc(C(=O)NCc3ccc(C)cc3)ccc2N2CCC3(CC2)CC(c2cccc(Br)c2)=NO3)c1,65.8*,15.5,5.0,-2.4
